Results from PubChem BioAssay AID743354 (Broad Institute, 2014).
Results with a measured potency or affinity are listed apart. Active and inactive are the calls of the source.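 How the source made its calls: active means cytotoxic signal drop with a fitted half-maximal concentration at most twice the top valid tested dose; inconclusive means flat fit with moderate signal loss, or poor fit quality; inactive means opposite effect, flat response, or potency beyond limit.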

Test: HEK293 cell cytotoxicity, dose response, cytotoxicity control, luminescence, dry powder, set 12 (AID 743354)
Conditions: HEK293T viability, CellTiter-Glo ATP luminescence, 72 h; series mostly up to 26 µM; activity change, negative = cytotoxic: at the top concentration
For CNC(=O)c1ccc(N2CCN(C(=O)c3ccc4c(c3)OCO4)CC2)cc1, the “activity change, negative = cytotoxic” value was -0.972% (inactive). For COc1ccc(NC(=O)N2CC[C@@H]3[C@@H](CO)N(C)c4ccc(-c5cccc(F)c5)cc4[C@@H]32)cc1, the “activity change, negative = cytotoxic” value was 1.8% (inactive). For COc1ccccc1C(=O)N1CCN(c2ccc(C(C)=O)cc2)CC1, the “activity change, negative = cytotoxic” value was -1.08% (inactive). For CCCNC(=O)N1CC[C@@H]2[C@@H](CO)N(C)c3ccc(-c4ccc(F)cc4)cc3[C@@H]21, the “activity change, negative = cytotoxic” value was -1.65% (inactive). With CN1c2ccc(-c3cccc(F)c3)cc2[C@H]2[C@H](CCN2C(=O)Nc2ccccc2F)[C@H]1CO the “activity change, negative = cytotoxic” value was -2.02% [at 23.5 µM] (inactive). With CCCCCCCC(=O)N1CC[C@@H]2[C@@H](CO)N(C)c3ccc(-c4cccc(F)c4)cc3[C@@H]21 the “activity change, negative = cytotoxic” value was 3.9% (inactive). With CC(=O)c1ccc(NCCNC(=O)c2ccc3c(c2)OCO3)cc1 the “activity change, negative = cytotoxic” value was -0.945% (inactive). For CN1c2ccc(-c3ccc(F)cc3)cc2[C@H]2[C@H](CCN2C(=O)Nc2cc(F)ccc2F)[C@H]1CO, the “activity change, negative = cytotoxic” value was -9.18% [at 23.5 µM] (inactive). In the case of CN1c2ccc(-c3ccc(F)cc3)cc2[C@H]2[C@H](CCN2C(=O)Cc2cccnc2)[C@H]1CO, the “activity change, negative = cytotoxic” value was 2.81% [at 23.5 µM] (inactive). In the case of CN1c2ccc(-c3cccc(F)c3)cc2[C@H]2[C@H](CCN2C(=O)c2ccc3c(c2)OCO3)[C@@H]1CO, the “activity change, negative = cytotoxic” value was 3.57% (inactive). For CN1c2ccc(-c3ccc(F)cc3)cc2[C@H]2[C@H](CCN2C(=O)Nc2ccc(F)cc2)[C@H]1CO, the “activity change, negative = cytotoxic” value was -6.51% (inactive). For COc1ccccc1NC(=O)N1CC[C@@H]2[C@@H](CO)N(C)c3ccc(-c4cccc(F)c4)cc3[C@@H]21, the “activity change, negative = cytotoxic” value was -4.14% [at 23.5 µM] (inactive). For CN(C)C(=O)c1ccc(N2CCN(C(=O)c3ccc4c(c3)OCO4)CC2)cc1, the “activity change, negative = cytotoxic” value was -0.522% (inactive). In the case of COc1ccccc1NC(=O)N1CC[C@@H]2[C@@H](CO)N(C)c3ccc(-c4ccc(F)cc4)cc3[C@@H]21, the “activity change, negative = cytotoxic” value was -4.86% (inactive). With CN1c2ccc(-c3cccc(F)c3)cc2[C@H]2[C@H](CCN2C(=O)Cc2cccnc2)[C@H]1CO the “activity change, negative = cytotoxic” value was -0.157% (inactive). For CN1c2ccc(-c3cccc(F)c3)cc2[C@@H]2[C@@H](CCN2C(=O)c2ccc3c(c2)OCO3)[C@@H]1CO, the “activity change, negative = cytotoxic” value was -1.34% (inactive). For CN1c2ccc(-c3cccc(F)c3)cc2[C@H]2[C@H](CCN2C(=O)Cc2ccccc2)[C@H]1CO, the “activity change, negative = cytotoxic” value was -7.06% [at 23.5 µM] (inactive). For COc1ccc(NC(=O)N2CC[C@@H]3[C@@H](CO)N(C)c4ccc(-c5ccc(F)cc5)cc4[C@@H]32)cc1, the “activity change, negative = cytotoxic” value was -1.74% (inactive). For CC(=O)c1ccc(N2CCN(C(=O)c3ccc4c(c3)OCO4)CC2)cc1, the “activity change, negative = cytotoxic” value was -6.96% (inactive). With CC(=O)c1ccc(N2CCN(C(=O)c3ccccc3Cl)CC2)cc1 the “activity change, negative = cytotoxic” value was -1% (inactive). For CC(C)NC(=O)N1CC[C@@H]2[C@@H](CO)N(C)c3ccc(-c4ccc(F)cc4)cc3[C@@H]21, the “activity change, negative = cytotoxic” value was -6.15% (inactive). In the case of COCC(=O)N1CC[C@@H]2[C@@H](CO)N(C)c3ccc(-c4cccc(F)c4)cc3[C@@H]21, the “activity change, negative = cytotoxic” value was -6.94% (inactive). In the case of CNS(=O)(=O)c1ccc(N2CCN(C(=O)c3ccc4c(c3)OCO4)CC2)cc1, the “activity change, negative = cytotoxic” value was 1.42% (inactive). For CC(C)NC(=O)N1CC[C@@H]2[C@@H](CO)N(C)c3ccc(-c4cccc(F)c4)cc3[C@@H]21, the “activity change, negative = cytotoxic” value was -2.92% (inactive). In the case of CCC(=O)N1CC[C@@H]2[C@@H](CO)N(C)c3ccc(-c4ccc(F)cc4)cc3[C@@H]21, the “activity change, negative = cytotoxic” value was 2.33% [at 23.5 µM] (inactive). In the case of CC(=O)c1ccc(N2CC3(CN(C(=O)c4ccc5c(c4)OCO5)C3)C2)cc1, the “activity change, negative = cytotoxic” value was 3.16% (inactive). With COC(=O)c1ccc(N2CCN(C(=O)c3ccc4c(c3)OCO4)CC2)cc1 the “activity change, negative = cytotoxic” value was 1.03% (inactive). With CN1c2ccc(-c3cccc(F)c3)cc2[C@@H]2[C@@H](CCN2C(=O)c2ccc3c(c2)OCO3)[C@H]1CO the “activity change, negative = cytotoxic” value was 1.77% (inactive). With CN1c2ccc(-c3ccc(F)cc3)cc2[C@H]2[C@H](CCN2C(=O)Cc2ccccn2)[C@H]1CO the “activity change, negative = cytotoxic” value was -0.802% (inactive). In the case of COc1cccc(NC(=O)N2CC[C@@H]3[C@@H](CO)N(C)c4ccc(-c5cccc(F)c5)cc4[C@@H]32)c1, the “activity change, negative = cytotoxic” value was -1.77% (inactive). For CN1c2ccc(-c3cccc(F)c3)cc2[C@H]2[C@H](CCN2C(=O)CCCCCCC(=O)O)[C@H]1CO, the “activity change, negative = cytotoxic” value was -2.42% (inactive). In the case of CC(=O)c1ccc(N2CCN(C(=O)c3ccc4c(c3)OCO4)[C@H](C)C2)cc1, the “activity change, negative = cytotoxic” value was -0.499% (inactive).
